# Sfp PPTase inh – blocks B. subtilis Sfp PPTase activity; Q9F4F7; Biochemical Sfp PPTase activity, qHTS; Potency, µM, inactives show largest response in the series, negative = inhibition, hits mostly inhibitors; actives 3.5% (n = 310,000); AID 1490;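 note: the enzyme is Sfp with the accession as filed and its product quenches rhodamine fluorescence; 0% = enzyme reaction without inhibitor and -100% = no enzyme wells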
#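 After 15 min at room temperature with compound, 15 nM Sfp received 5 uM rhodamine-CoA plus 12.5 uM BHQ-2-ybbR (50 mM Hepes pH 7.6, 10 mM MgCl2). Rate came from the fluorescence difference over 30 min, ex 525/em 598 nm.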
# JMJD2A Tudor inh – JMJD2A Tudor domain (human) inhibition; AlphaScreen JMJD2A-Tudor / H3K4me3 peptide binding; Potency, µM (doses to about 114 µM), for inactives: at the highest dose activity change, negative = inhibition, hits mostly inhibitors; O75164; actives 4.4% (n = 390,000); note: % is set by controls: 0 for no effect and ±100 for the full control effect; nearly all actives have a fitted effect of over 50% in size
# Target sequence (O75164 whole entry, looked up, the tested form may be a part): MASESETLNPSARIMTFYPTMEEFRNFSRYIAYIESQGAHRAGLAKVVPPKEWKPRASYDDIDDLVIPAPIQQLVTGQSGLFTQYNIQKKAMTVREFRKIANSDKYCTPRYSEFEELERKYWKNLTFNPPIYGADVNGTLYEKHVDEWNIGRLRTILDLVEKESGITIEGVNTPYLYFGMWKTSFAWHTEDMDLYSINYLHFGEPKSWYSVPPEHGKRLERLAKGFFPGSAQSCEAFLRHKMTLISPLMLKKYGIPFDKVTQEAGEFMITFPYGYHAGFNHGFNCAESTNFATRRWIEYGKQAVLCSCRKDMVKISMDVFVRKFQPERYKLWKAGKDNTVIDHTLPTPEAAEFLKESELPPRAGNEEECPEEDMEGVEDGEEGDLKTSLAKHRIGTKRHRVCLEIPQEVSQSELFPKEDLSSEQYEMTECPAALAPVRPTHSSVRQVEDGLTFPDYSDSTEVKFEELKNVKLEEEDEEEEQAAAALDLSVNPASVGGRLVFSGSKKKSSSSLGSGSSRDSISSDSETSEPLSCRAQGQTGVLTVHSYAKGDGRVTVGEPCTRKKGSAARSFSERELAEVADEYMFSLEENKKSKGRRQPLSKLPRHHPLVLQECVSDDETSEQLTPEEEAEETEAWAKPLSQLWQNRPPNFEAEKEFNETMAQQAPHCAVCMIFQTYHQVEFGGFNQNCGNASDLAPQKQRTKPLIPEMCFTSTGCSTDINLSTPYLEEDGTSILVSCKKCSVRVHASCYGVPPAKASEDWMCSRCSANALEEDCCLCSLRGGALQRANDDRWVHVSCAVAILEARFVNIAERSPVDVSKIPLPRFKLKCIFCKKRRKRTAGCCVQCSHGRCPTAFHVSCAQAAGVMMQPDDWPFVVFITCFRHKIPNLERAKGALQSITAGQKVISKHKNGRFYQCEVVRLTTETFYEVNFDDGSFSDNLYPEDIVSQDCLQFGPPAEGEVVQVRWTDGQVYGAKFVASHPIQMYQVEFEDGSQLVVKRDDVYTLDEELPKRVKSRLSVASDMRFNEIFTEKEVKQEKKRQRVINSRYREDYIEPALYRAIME
# G9a block – inhibitors of human histone lysine methyltransferase G9a. actives 8.8% (n = 350,000). Potency, µM (highest dose often 102 µM), without a hit: at the top dose activity, negative = inhibition, actives largely listed as inhibitors. G9a H3K9 monomethylation, AlphaScreen, 2 h. AID 504332; note: % is set by controls: 0 for no effect and ±100 for the full control effect; nearly all actives have a fitted effect of over 75% in size
#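 Readings reflect AlphaScreen signal from monomethyl-H3K9 antibody detection. HMT at 20 nM; substrate b-H3K9 500 nM; cofactor SAM 20 uM; 2 h RT reaction; compounds tested as titrations in qHTS with 15 min preincubation.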
# BAZ2B inh – blocks human BAZ2B; Q9UIF8; AlphaScreen BAZ2B-H3K14Ac peptide displacement; Potency, µM (doses to about 114 µM), without a hit: at the top dose activity change, negative = inhibition, most hits filed as inhibitors; actives 4.4% (n = 360,000); AID 504333; note: % is set by controls: 0 for no effect and ±100 for the full control effect; nearly all actives have a fitted effect of over 60% in size
#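 Compounds, titrated to a top concentration of 110 uM, were incubated 30 min at room temperature with preformed BAZ2B/acetyl-K14 H3 peptide complex (50 nM each). Proximity signal was measured by AlphaScreen after 20 min with beads.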
# HP1b chromo inh – blocks HP1-beta chromodomain binding to methylated histone tails; P83916; Potency, µM (top dose mostly 114 µM), inactives show at the highest dose activity change, negative = inhibition, usual class: inhibitors; actives 0.56% (n = 390,000); AID 540317; AlphaScreen HP1-beta / biotin-H3K9me3 peptide binding; note: nearly all actives have a fitted effect of over 70% in size
#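 AlphaScreen: HP1-beta (50 nM) preformed 30 min with biotin-H3(1-18)K9me3 peptide (50 nM) in PBS pH 7.4, 0.01% Tween-20. Compound added for 30 min at RT, then streptavidin donor/nickel chelate acceptor beads (10 ug/mL) for 30 min.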
# Active calls of the source: *; ? = inconclusive; · = no result given; ! = not confirmed by another sample; [ ] = dose if it differs, or a comment. This is a sample that favours compounds with a hit; in the whole collection about 12% have one here. Calls come from the whole dose curve; as a rule, active = well fitted curve in the direction sought with a large enough effect; inconclusive = small, poorly fitted or top-dose-only effect, or another doubt; inactive = no such curve, though single readings can be large; an effect the other way counts as inactive or inconclusive. Potency is the fitted concentration of half-maximal effect.
SMILES,Sfp PPTase inh,JMJD2A Tudor inh,G9a block,BAZ2B inh,HP1b chromo inh
CC(C)(C)c1ccc(-c2nnc3sc(-c4ccncc4)nn23)cc1,-26%,-20%,2.5µM*,11%,-20%
Cc1ccc(NC(=O)c2c(NC(=O)C(F)(F)F)sc3c2CCCCC3)cc1,·,?,?,-29%,?
O=C(CCN1C(=O)/C(=C\c2cccc(Br)c2)SC1=S)NCCCN1CCOCC1,-4%,?,45µM*,?,-25%
Cc1c(NC(=O)CSc2nc3ccc(Cl)cc3[nH]2)c(=O)n(-c2ccccc2)n1C,-7%,-12%,11µM*,?,18%
c1ccc(-c2nccc(-c3ccc4c(c3)OCO4)n2)cc1,-9%,84%,179%,66%,160%
O=C(CCN1CCc2ccccc2CC1)c1ccc2c(c1)OCCO2,40µM*,?,2.2µM*,-2%,-11%
CCCN(C(=O)CCc1nc(-c2ccc(C)cc2)no1)c1ccc(OCC)cc1,·,63%,71%[59 µM],68%,81%
Cc1c(C(=O)OC(C)C)sc(N)c1C(=O)OC(C)C,5%,-3%,?,4%,19%
CC(C)c1ccc(/C=C2\SC(=S)N(CCC(=O)NCCCn3ccnc3)C2=O)cc1,-1%,?,·,?,2%
N#Cc1ccccc1CN1C(=O)NC2(CCCCCC2)C1=O,1%,-4%,5%,-20%,23%
O=C(NCc1ccccc1)c1cccn1-c1nnc(N2CCCCC2)s1,·,-13%,3%[59 µM],-17%,14%
Cc1ccc2nc(-c3cc(NC(=O)/C=C/c4ccccc4)ccc3Cl)oc2c1,·,-17%,?,0%,1%
COc1ccc(N2C(=O)CSC2c2ccccc2[N+](=O)[O-])cc1 (stereo unspecified),6%,-23%,50µM*,-28%,7%
O=C1NN=C(CSc2n[nH]c(=S)s2)CS1,?,18µM*,2.5µM*,79µM*,-35%
CC1CCCC(C)N1C(=O)CNCc1ccc2c(c1)OCO2 (stereo unspecified),-11%,50µM*,50µM*,?,1%
CCOC(=O)c1c(-c2cccs2)csc1N,-21%,-35%,50µM*,-38%,?
O=C(c1n[nH]c2ccccc12)N1CCN(S(=O)(=O)c2ccccc2)CC1,·,-20%,36%[12.7 µM],14%,13%
Cc1cccc(N/N=C/c2ccc(O)c(O)c2O)c1,3.5µM*,45µM*,1.1µM*,50µM*,?
O=C(O)c1cc2cc(S(=O)(=O)O)ccc2cc1O,·,2%,·,·,40%
CCOc1cccc(C2C(C(=O)c3ccc(C)o3)=C(O)C(=O)N2CCCn2ccnc2)c1 (stereo unspecified),·,?,0%[0.501 µM],?,-5%
CC1CCCCC1NC(=O)CCCCCn1c(=S)[nH]c2ccsc2c1=O (stereo unspecified),3%,3%,28µM*,-1%,34%
Cc1ccc(C(=O)NCCn2ccc3ccccc32)cc1[N+](=O)[O-],4%,79µM*,-44%,·,-15%
Cc1ccc(S(=O)(=O)N2CCN(C(=O)c3ccc(Br)o3)CC2)c(C)c1,11%,-22%,79µM*,-30%,-17%
COC(=O)CSc1nc(-c2ccc(C)cc2)c2c(c1C#N)CCCC2,?,30%,-20%[2.33 µM],11%,73%
Cc1csc(NC(=O)NCC2CCCC(CNC(=O)Nc3nc(C)cs3)C2)n1 (stereo unspecified),-9%,-29%,14µM*,-30%,1%
Cn1c(N)c(C(=O)/C=C/c2ccccc2)c(=O)[nH]c1=O,50µM*,-24%,?,-2%,-24%
CN1CCN(C2=Cc3ccccc3Sc3cc(F)c(F)cc32)CC1,79µM*,?,?,45µM*,?
Cc1nn(C(=O)c2cccc([N+](=O)[O-])c2C)c(C)c1S(=O)(=O)N1CCCCCC1,·,-8%,-3%[59 µM],-20%,12%[57 µM]
